From PubChem BioAssay AID1159580 (chemical genetic matrix, 2015)
Values joined by “and” are separate entries in the source; they are usually repeats but may differ in a detail not shown here. Identical values can stand only once. In all, about 5,500 compounds went through this assay and about 2,000 (36%) were called active. About 18% were inconclusive and are not listed. Rule as the data show it: active = normalized growth mostly below about 0.91 (no sharp cut-off); inconclusive = no clear call, values can overlap the other calls; inactive = mostly above about 0.92. The list shows a part of the results.

Assay: chemical genetic growth profiling, strain panel (AID 1159580);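 also: tested at 20 µM; growth read once vehicle control cultures reached saturation at 30 °C; 1 = growth at the plate median or of vehicle wells; lower values mean less growth of the strain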
Details: growth OD
[1] = S. cerevisiae deletion strains, locus YAL013W, strain DEP1, active compounds read low
[2] = S. cerevisiae deletion strains, locus YBR229C, strain ROT2, active compounds read low
[3] = S. cerevisiae deletion strains, locus YDL101C, strain DUN1, active compounds read low
[4] = S. cerevisiae deletion strains, locus YEL061C, strain CIN8, active compounds read low
[5] = S. cerevisiae deletion strains, locus YGR078C, strain PAC10, active compounds read low
[6] = S. cerevisiae deletion strains, locus YHR030C, strain SLT2, active compounds read low
[7] = S. cerevisiae deletion strains, locus YKL190W, strain CNB1, active compounds read low
[8] = S. cerevisiae deletion strains, locus YLR039C, strain RIC1, active compounds read low
[9] = S. cerevisiae deletion strains, locus YMR307W, strain GAS1, active compounds read low
[10] = S. cerevisiae deletion strains, locus YOL006C, strain TOP1, active compounds read low
[11] = S. cerevisiae deletion strains, locus YPL241C, strain CIN2, active compounds read low

Measured: normalized growth

COC(=O)c1cc(OC)c(OC)cc1-n1c(C)ccc1C
inactive: [1] 0.999 | [2] 0.994 | [3] 0.975 | S. cerevisiae deletion strains, locus YDL134C, strain PPH21, active compounds read low 1.03 | S. cerevisiae deletion strains, locus YDR150W, strain NUM1, active compounds read low 0.947 | [4] 1.01 | [5] 0.987 | S. cerevisiae deletion strains, locus YGR229C, strain SMI1, active compounds read low 1 | [6] 0.999 | S. cerevisiae deletion strains, locus YHR087W, strain rtc3, active compounds read low 0.983 | S. cerevisiae deletion strains, locus YJR043C, strain POL32, active compounds read low 0.985 | S. cerevisiae deletion strains, locus YJR075W, strain HOC1, active compounds read low 0.963 | [7] 1.01 | [8] 0.993 | S. cerevisiae deletion strains, locus YLR058C, strain SHM2 (second series), active compounds read low 0.995 | S. cerevisiae deletion strains, locus YLR085C, strain ARP6, active compounds read low 1.01 | S. cerevisiae deletion strains, locus YLR262C, strain YPT6, active compounds read low 0.957 | S. cerevisiae deletion strains, locus YML094W, strain GIM5, active compounds read low 1 | S. cerevisiae deletion strains, locus YMR219W, strain ESC1, active compounds read low 0.998 | S. cerevisiae deletion strains, locus YMR263W, strain SAP30, active compounds read low 0.91 | [9] 0.948 | S. cerevisiae deletion strains, locus YNL153C, strain GIM3, active compounds read low 0.983 | S. cerevisiae deletion strains, locus YNL298W, strain CLA4 (second series), active compounds read low 1.02 | S. cerevisiae deletion strains, locus YNL322C, strain KRE1, active compounds read low 0.99 | S. cerevisiae deletion strains, locus YNR030W, strain Alg12, active compounds read low 1.01 | [10] 1 | S. cerevisiae deletion strains, locus YPL055C, strain LGE1, active compounds read low 0.877 | [11] 1 | S. cerevisiae deletion strains, locus YPR135W, strain CTF4, active compounds read low 0.915 | S. cerevisiae strains, strain wild type, active compounds read low 1.01

CC(=O)O[C@@H]1CC2C(C)(C)C(=O)CC[C@]2(C)C2CC[C@]3(C)C(=CC(=O)O[C@H]3c3ccoc3)[C@@]21C (stereo partly drawn)
inactive: [1] 0.988 | S. cerevisiae deletion strains, locus YBR021W, strain FUR4, active compounds read low 0.989 | [2] 0.939 | S. cerevisiae deletion strains, locus YCL029C, strain bik1, active compounds read low 0.985 | S. cerevisiae deletion strains, locus YDL035C, strain GPR1, active compounds read low 0.964 | S. cerevisiae deletion strains, locus YDL074C, strain BRE1, active compounds read low 0.954 | [3] 1 | S. cerevisiae deletion strains, locus YDL185W, strain tfp1, active compounds read low 0.966 | S. cerevisiae deletion strains, locus YDL192W, strain arf1, active compounds read low 0.971 | S. cerevisiae deletion strains, locus YDR101C, strain arx1, active compounds read low 0.959 | S. cerevisiae deletion strains, locus YDR162C, strain NBP2, active compounds read low 0.98 | S. cerevisiae deletion strains, locus YDR318W, strain mcm21, active compounds read low 0.992 | S. cerevisiae deletion strains, locus YDR388W, active compounds read low 0.995 | S. cerevisiae deletion strains, locus YDR502C, strain sam2, active compounds read low 1.01 | [4] 0.972 | S. cerevisiae deletion strains, locus YER110C, active compounds read low 0.978 | S. cerevisiae deletion strains, locus YER155C, strain BEM2, active compounds read low 0.991 | S. cerevisiae deletion strains, locus YER167W, strain BCK2, active compounds read low 0.97 | S. cerevisiae deletion strains, locus YGL078C, strain dbp3, active compounds read low 1.01 | S. cerevisiae deletion strains, locus YGL086W, strain mad1, active compounds read low 0.998 | S. cerevisiae deletion strains, locus YGL248W, strain PDE1, active compounds read low 0.999 | [5] 1.02 | S. cerevisiae deletion strains, locus YGR135W, strain pre9, active compounds read low 1.07 | S. cerevisiae deletion strains, locus YGR252W, strain gcn5, active compounds read low 1.03 | [6] 1.06 | S. cerevisiae deletion strains, locus YHR079C, strain IRE1 (second series), active compounds read low 0.975 | S. cerevisiae deletion strains, locus YHR079C, strain IRE1, active compounds read low 1.04 | S. cerevisiae deletion strains, locus YHR094C, strain hxt1, active compounds read low 0.991 | S. cerevisiae deletion strains, locus YHR129C, strain ARP1, active compounds read low 0.989 | S. cerevisiae deletion strains, locus YHR200W, strain rpn10, active compounds read low 1 | S. cerevisiae deletion strains, locus YIL066C, strain RNR3, active compounds read low 0.948 | S. cerevisiae deletion strains, locus YIL073C, strain SPO22, active compounds read low 0.977 | S. cerevisiae deletion strains, locus YIL125W, strain kgd1, active compounds read low 0.993 | S. cerevisiae deletion strains, locus YIR030C, strain dcg1, active compounds read low 0.987 | S. cerevisiae deletion strains, locus YJL095W, strain BCK1, active compounds read low 1.05 and 1.06 | S. cerevisiae deletion strains, locus YJL134W, strain LCB3, active compounds read low 0.98 | S. cerevisiae deletion strains, locus YJL168C, strain set2, active compounds read low 0.988 | S. cerevisiae deletion strains, locus YJL187C, strain SWE1 (second series), active compounds read low 1.01 | S. cerevisiae deletion strains, locus YJR066W, strain TOR1, active compounds read low 0.991 | S. cerevisiae deletion strains, locus YKL009W, strain mrt4, active compounds read low 0.976 | S. cerevisiae deletion strains, locus YKL068W, active compounds read low 0.991 | S. cerevisiae deletion strains, locus YKL085W, strain MDH1 (second series), active compounds read low 0.995 | S. cerevisiae deletion strains, locus YKL085W, strain MDH1, active compounds read low 0.995 | [7] 0.983 | S. cerevisiae deletion strains, locus YKR001C, strain vps1, active compounds read low 0.974 | [8] 0.961 | S. cerevisiae deletion strains, locus YLR058C, strain SHM2, active compounds read low 0.979 | S. cerevisiae deletion strains, locus YLR102C, strain apc9, active compounds read low 0.99 | S. cerevisiae deletion strains, locus YLR113W, strain HOG1, active compounds read low 1.03 | S. cerevisiae deletion strains, locus YLR268W, strain sec22, active compounds read low 0.956 | S. cerevisiae deletion strains, locus YLR371W, strain rom2, active compounds read low 0.967 | S. cerevisiae deletion strains, locus YLR418C, strain cdc73, active compounds read low 1 | S. cerevisiae deletion strains, locus YML016C, strain PPZ1, active compounds read low 0.978 | S. cerevisiae deletion strains, locus YML032C, strain rad52, active compounds read low 0.982 | S. cerevisiae deletion strains, locus YML124C, strain tub3, active compounds read low 0.992 | S. cerevisiae deletion strains, locus YMR078C, strain ctf18, active compounds read low 0.989 | S. cerevisiae deletion strains, locus YMR223W, strain ubp8, active compounds read low 1 | [9] 0.989 | S. cerevisiae deletion strains, locus YNL067W, strain RPL9B, active compounds read low 1.04 | S. cerevisiae deletion strains, locus YNL183C, strain NPR1, active compounds read low 0.989 | S. cerevisiae deletion strains, locus YNL233W, strain BNI4, active compounds read low 1.03 | S. cerevisiae deletion strains, locus YNL250W, strain rad50, active compounds read low 0.992 | S. cerevisiae deletion strains, locus YNL271C, strain bni1, active compounds read low 0.993 | S. cerevisiae deletion strains, locus YNL298W, strain CLA4, active compounds read low 0.989 | S. cerevisiae deletion strains, locus YNL307C, strain MCK1, active compounds read low 0.982 | S. cerevisiae deletion strains, locus YNR052C, strain pop2, active compounds read low 1.04 | [10] 0.932 | S. cerevisiae deletion strains, locus YOL012C, strain htz1 0.896 | S. cerevisiae deletion strains, locus YOL147C, strain pex11, active compounds read low 0.984 | S. cerevisiae deletion strains, locus YOR061W, strain CKA2, active compounds read low 0.934 | S. cerevisiae deletion strains, locus YOR069W, strain VPS5, active compounds read low 0.996 | S. cerevisiae deletion strains, locus YOR136W, strain idh2, active compounds read low 1 | S. cerevisiae deletion strains, locus YOR144C, strain elg1, active compounds read low 0.997 | S. cerevisiae deletion strains, locus YOR184W, strain ser1, active compounds read low 0.964 | S. cerevisiae deletion strains, locus YOR231W, strain MKK1, active compounds read low 1.07 | S. cerevisiae deletion strains, locus YOR316C, strain cot1, active compounds read low 0.997 | [11] 0.978 | S. cerevisiae deletion strains, locus YPL256C, strain CLN2, active compounds read low 1.05 | S. cerevisiae deletion strains, locus YPR119W, strain clb2, active compounds read low 0.992 | S. cerevisiae deletion strains, locus YPR141C, strain kar3, active compounds read low 0.982 | S. cerevisiae deletion strains, locus YPR163C, strain tif3, active compounds read low 0.99 | S. cerevisiae deletion strains, locus YPR167C, strain met16, active compounds read low 0.992 | S. cerevisiae deletion strains, strain wtn01, active compounds read low 0.967
